Screening data from PubChem BioAssay.
pPAFAH FP inh: pPAFAH enzyme inhibitors, primary screen, biochemical, fluorescence polarization, human; Platelet-activating factor acetylhydrolase (Homo sapiens), Q13093; recombinant pPAFAH, FP-rhodamine probe fluorescence polarization; inhibition, % at 3.39 µM; hit rate 1.5% among 330,000; AID 463082, 2010;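 active = inhibition above the mean inhibition across the screen plus 3 SD, cut at about 25% in these data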;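 also: inhibitors block binding of the rhodamine activity-based probe so polarization drops; 0% = enzyme with DMSO and 100% = wells lacking pPAFAH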
Target sequence (Q13093 whole entry, looked up): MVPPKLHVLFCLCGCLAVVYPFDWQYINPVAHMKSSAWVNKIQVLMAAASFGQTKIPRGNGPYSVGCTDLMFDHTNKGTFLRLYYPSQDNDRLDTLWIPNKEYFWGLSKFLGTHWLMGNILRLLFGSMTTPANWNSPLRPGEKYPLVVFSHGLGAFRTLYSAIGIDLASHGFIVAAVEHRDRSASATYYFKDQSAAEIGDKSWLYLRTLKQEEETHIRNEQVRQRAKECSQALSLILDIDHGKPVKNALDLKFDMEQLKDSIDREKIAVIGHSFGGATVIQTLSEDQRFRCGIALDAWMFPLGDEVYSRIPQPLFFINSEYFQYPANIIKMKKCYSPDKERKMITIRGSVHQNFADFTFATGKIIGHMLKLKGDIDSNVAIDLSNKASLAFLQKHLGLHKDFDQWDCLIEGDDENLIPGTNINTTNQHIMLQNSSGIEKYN
PP1 counter: PP1-alpha phosphatase inhibitors, primary screen, counter-screen for PP5 inhibitor project, biochemical, fluorescence, OMFP substrate, single point. Serine/threonine-protein phosphatase PP1-alpha catalytic subunit (Homo sapiens), P62136. purified PP1alpha. inhibition, % at 6.7 µM. hit rate 0.9% among 320,000. AID 2235, 2010;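 active = inhibition above the mean inhibition of all tested compounds plus 3 SD, computed separately for each screening campaign, cut at about 15% in these data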
PAFAH1B3 inh: PAFAH1B3 enzyme inhibitors, primary screen, biochemical, fluorescence polarization, human. hit rate 0.28% among 340,000. Platelet-activating factor acetylhydrolase IB subunit alpha1 (Homo sapiens), Q15102. recombinant PAFAH1B3, FP-rhodamine probe. inhibition, % at 3.39 µM;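 active = inhibition above the screen-wide average of all tested compounds plus 3 SD, cut at about 25% in these data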;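 also: 0% = enzyme with DMSO only and 100% = wells lacking PAFAH1B3 protein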
Target sequence (Q15102 whole entry, looked up): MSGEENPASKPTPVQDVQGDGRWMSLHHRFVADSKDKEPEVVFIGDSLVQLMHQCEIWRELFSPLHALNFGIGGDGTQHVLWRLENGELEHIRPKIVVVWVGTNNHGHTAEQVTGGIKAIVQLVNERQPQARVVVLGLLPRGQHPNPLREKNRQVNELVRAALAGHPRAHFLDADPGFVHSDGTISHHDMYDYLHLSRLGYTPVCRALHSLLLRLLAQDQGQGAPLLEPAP
PAFAH1B2 FP inh: PAFAH1B2 enzyme inhibitors, primary screen, biochemical, fluorescence polarization, human; recombinant PAFAH1B2, FP-rhodamine activity probe; AID 492953, 2010; Platelet-activating factor acetylhydrolase IB subunit alpha2 (Homo sapiens), P68402; inhibition, % at 3.39 µM; hit rate 1.2% among 340,000;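 active = inhibition above the mean of all tested compounds plus 3 SD, cut at about 24% in these data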;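 also: 0% = enzyme with DMSO and 100% = wells lacking PAFAH1B2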
PP5 inh: PP5 phosphatase inhibitors, primary screen, biochemical, fluorescence. Serine/threonine-protein phosphatase 5 (Homo sapiens), P53041. purified PP5c, OMFP substrate fluorescence. inhibition, % at 6.7 µM. hit rate 0.18% among 320,000;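 active = inhibition above the campaign's mean inhibition across all tested compounds plus 3 SD, cut at about 9.5% in these data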;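 also: 0% = DMSO only and 100% = 100 µM cantharidin control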
PAFAH2 FP inh: PAFAH2 enzyme inhibitors, primary screen, biochemical, fluorescence polarization, human; Platelet-activating factor acetylhydrolase 2, cytoplasmic (Homo sapiens), Q99487; recombinant PAFAH2, FP-rhodamine activity probe; inhibition, % at 3.39 µM; hit rate 0.99% among 340,000;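 active = inhibition above the mean over all tested compounds plus 3 SD, cut at about 30% in these data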;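 also: inhibitors block probe labeling of enzyme so polarization drops; 0% = enzyme with DMSO and 100% = wells lacking PAFAH2 protein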
PAFAH2 FP conf: PAFAH2 enzyme inhibitors, confirmation, biochemical, fluorescence polarization, human; shares compounds with PAFAH2 FP inh; recombinant PAFAH2, FP-rhodamine activity probe; inhibition, % at 3.39 µM; hit rate 65% among 2,300; AID 493030, 2011;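 active = mean inhibition over three repeats above a set limit taken from the earlier primary screen, cut at about 30% in these data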;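 also: inhibitor blocks binding of rhodamine activity probe so polarization falls; 0% = enzyme with DMSO and 100% = wells lacking PAFAH2 protein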
* hit, by the source's call. Sampled rows, rich in hits. Any-hit rate of the full collection: about 3.4%.

How did O=C(COC(=O)c1ccc2c(c1[N+](=O)[O-])C(=O)c1ccccc1C2=O)NC1CC1 do in these assays?
pPAFAH FP inh: -4; PP1 counter: -4; PAFAH1B3 inh: 18; PAFAH1B2 FP inh: 12; PP5 inh: -3; PAFAH2 FP inh: 36*; PAFAH2 FP conf: 24

What do the screens show for `COc1ccc(-c2cc(C(F)F)n3ncc(C(=O)N4CCc5ccccc54)c3n2)cc1`?
pPAFAH FP inh: -1; PP1 counter: 4; PAFAH1B3 inh: 8; PAFAH1B2 FP inh: 6; PP5 inh: 6; PAFAH2 FP inh: -2

Results for CC(=O)N1CCc2cc(S(=O)(=O)CCC(=O)NCc3ccc(Cl)cc3)ccc21 ?
pPAFAH FP inh: 0; PP1 counter: -3; PAFAH1B3 inh: -1; PAFAH1B2 FP inh: -3; PP5 inh: 3; PAFAH2 FP inh: 1

What do the screens show for `Cc1ccc(S(=O)(=O)N(C)C)cc1NC(=O)COC(=O)C1CC1`?
pPAFAH FP inh: 1; PP1 counter: -6; PAFAH1B3 inh: -1; PAFAH1B2 FP inh: 1; PP5 inh: 1; PAFAH2 FP inh: 43*; PAFAH2 FP conf: 34*

Results for COC(=O)c1ccc(C(=O)OC)nc1 ?
pPAFAH FP inh: 3; PP1 counter: -2; PAFAH1B3 inh: 4; PAFAH1B2 FP inh: -1; PP5 inh: 0; PAFAH2 FP inh: -4

How did COc1cc(/C=C/C(=O)OCC(=O)NC2CC2)cc(S(=O)(=O)N2CCc3ccccc32)c1OC do in these assays?
pPAFAH FP inh: 8; PP1 counter: 1; PAFAH1B3 inh: 4; PAFAH1B2 FP inh: 3; PP5 inh: 0; PAFAH2 FP inh: 53*; PAFAH2 FP conf: 38*

How did Cc1ccc(C(=O)OCC(=O)NC2CC2)cc1S(=O)(=O)N1CCOCC1 do in these assays?
pPAFAH FP inh: 12; PP1 counter: -1; PAFAH1B3 inh: 4; PAFAH1B2 FP inh: -5; PP5 inh: 3; PAFAH2 FP inh: 51*; PAFAH2 FP conf: 32*

How did CC(N=Cc1cc([N+](=O)[O-])ccc1O)c1ccccc1 (stereo not drawn) do in these assays?
pPAFAH FP inh: -4; PP1 counter: 2; PAFAH1B3 inh: 13; PAFAH1B2 FP inh: 2; PP5 inh: -6; PAFAH2 FP inh: 13

How did CCN1C(=O)CC(NNC(=O)c2ccc(Cl)cc2)C1=O (stereo not drawn) do in these assays?
pPAFAH FP inh: 5; PP1 counter: -1; PAFAH1B3 inh: 3; PAFAH1B2 FP inh: 0; PP5 inh: -2; PAFAH2 FP inh: 9

How did O=C(/C=C/c1ccccc1)OCCN=C1NS(=O)(=O)c2ccccc21 do in these assays?
pPAFAH FP inh: 0; PP1 counter: -3; PAFAH1B3 inh: 6; PAFAH1B2 FP inh: 4; PP5 inh: 0; PAFAH2 FP inh: 30*; PAFAH2 FP conf: 22

How did COc1ccc(S(=O)(=O)N2CCCCCC2)cc1NC(=O)Cc1ccccc1 do in these assays?
pPAFAH FP inh: 8; PP1 counter: -2; PAFAH1B3 inh: 5; PAFAH1B2 FP inh: 4; PP5 inh: 0; PAFAH2 FP inh: 10

What do the screens show for `CC(=O)Nc1ccc(NC(=O)c2ccc(COc3ccc4c(C)cc(=O)oc4c3)cc2)cc1`?
pPAFAH FP inh: -12; PP1 counter: 0; PP5 inh: -6

Results for CN(C)N=C1c2cc(S(=O)(=O)N3CCOCC3)ccc2-c2ccc(S(=O)(=O)N3CCOCC3)cc21 ?
pPAFAH FP inh: 1; PP1 counter: 4; PAFAH1B3 inh: 1; PAFAH1B2 FP inh: 1; PP5 inh: 3; PAFAH2 FP inh: -8

How did COc1ccc(-c2cc(=O)oc3cc(OC(C)C(=O)O)ccc23)cc1 (stereo not drawn) do in these assays?
pPAFAH FP inh: -5; PP1 counter: -3; PAFAH1B3 inh: 7; PAFAH1B2 FP inh: 1; PP5 inh: -1; PAFAH2 FP inh: -8

What do the screens show for `CCOC(=O)c1c(C)[nH]c(C(=O)OCc2c(C)noc2C)c1C`?
pPAFAH FP inh: 5; PP1 counter: 1; PAFAH1B3 inh: -3; PAFAH1B2 FP inh: 5; PP5 inh: 4; PAFAH2 FP inh: 1

How did Cc1ccc(/C=N/Nc2cccc(C(=O)O)c2)s1 do in these assays?
pPAFAH FP inh: 15; PP1 counter: 5; PAFAH1B3 inh: 3; PAFAH1B2 FP inh: 6; PP5 inh: 0; PAFAH2 FP inh: -6

Results for CCc1ccc(O)c(N=Cc2ccccc2O)c1 ?
pPAFAH FP inh: 13; PP1 counter: 0; PAFAH1B3 inh: 6; PAFAH1B2 FP inh: 2; PP5 inh: 1; PAFAH2 FP inh: 9

Results for Cc1cc2c(cc(C(=O)N3CCC(C(=O)NC4CCCC4)CC3)n2Cc2c(F)cccc2Cl)o1 ?
pPAFAH FP inh: -1; PP1 counter: 2; PAFAH1B3 inh: -2; PAFAH1B2 FP inh: 4; PP5 inh: 2; PAFAH2 FP inh: 64*; PAFAH2 FP conf: 49*

Results for Cc1ccc(S(=O)(=O)N2CCN(S(=O)(=O)N3CCC(C)CC3)CC2)c(C)c1 ?
pPAFAH FP inh: 1; PP1 counter: 2; PAFAH1B3 inh: 11; PAFAH1B2 FP inh: 2; PP5 inh: 1; PAFAH2 FP inh: -10

What do the screens show for `O=C(Cn1nc2ccccc2n1)N/N=C/c1cc(Cl)cc([N+](=O)[O-])c1O`?
PAFAH1B3 inh: 3; PAFAH1B2 FP inh: 9; PAFAH2 FP inh: 30*; PAFAH2 FP conf: 15

How did CCOC(=O)/C=C/C(=O)OCC(=O)Nc1ccc(Cl)cc1Cl do in these assays?
pPAFAH FP inh: -2; PP1 counter: -5; PAFAH1B3 inh: 3; PAFAH1B2 FP inh: -1; PP5 inh: -1; PAFAH2 FP inh: 2

Results for COc1ccc(C(=O)OCC(=O)NC2CCCCCC2)c(OC)c1 ?
PAFAH1B3 inh: 11; PAFAH1B2 FP inh: 4; PAFAH2 FP inh: 82*; PAFAH2 FP conf: 78*

How did CC1=C(C#N)C(=O)NC(=O)/C1=C/c1ccc(-c2ccc(S(N)(=O)=O)cc2)o1 do in these assays?
pPAFAH FP inh: 15; PP1 counter: -3; PAFAH1B3 inh: 24; PAFAH1B2 FP inh: 0; PP5 inh: 1; PAFAH2 FP inh: 9

Results for C[C@H](CO)N1C[C@H](C)[C@@H](CN(C)C(=O)NC2CCCCC2)Oc2c(NC(=O)Nc3ccc(C(F)(F)F)cc3)cccc2C1=O ?
pPAFAH FP inh: 1; PAFAH1B3 inh: -5; PAFAH1B2 FP inh: 8; PAFAH2 FP inh: -4

What do the screens show for `Cc1ccnn1-c1ccc(C(=O)OCC(=O)Nc2ccc(F)cc2)cc1`?
PAFAH1B3 inh: 0; PAFAH1B2 FP inh: 4; PAFAH2 FP inh: 55*; PAFAH2 FP conf: 60*
